# Shown are actives, neighbours in structure and some others; about 3.1% of the full set was active somewhere.
# ALOX12 inhib: qHTS Assay for Inhibitors of 12-hLO (12-human lipoxygenase); Polyunsaturated fatty acid lipoxygenase ALOX12 (Homo sapiens), P18054; purified 12-hLO, xylenol orange hydroperoxide absorbance; Potency, µM (titrated, usually from 57.1 µM), without a hit: at the top dose activity change, negative = inhibition, actives largely listed as inhibitors; 150,000 compounds, 0.12% hits; also: potency is read from the fitted curve at half-maximal effect; nearly all actives have a fitted effect of over 55% in size
#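 Hydroperoxide formation by human 12-lipoxygenase from 40 uM arachidonic acid was followed colorimetrically via ferric-xylenol orange complex, using the 573/405 nm absorbance ratio. Enzyme concentration was 150 nM, with 30 min reaction at room temperature.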
# ALOX15B inhib: qHTS Assay for Inhibitors of 15-hLO-2 (15-human lipoxygenase 2); AID 881, 2007; Potency, µM (series often up to 57.1 µM), without a hit: at the top dose activity change, negative = inhibition, hits mostly inhibitors; Polyunsaturated fatty acid lipoxygenase ALOX15B (Homo sapiens), O15296; 110,000 compounds, 0.56% hits; purified 15hLO-2, xylenol orange hydroperoxide absorbance; also: potency is read from the fitted curve at half-maximal effect; nearly all actives have a fitted effect of over 60% in size
# Target sequence (O15296 whole entry, looked up): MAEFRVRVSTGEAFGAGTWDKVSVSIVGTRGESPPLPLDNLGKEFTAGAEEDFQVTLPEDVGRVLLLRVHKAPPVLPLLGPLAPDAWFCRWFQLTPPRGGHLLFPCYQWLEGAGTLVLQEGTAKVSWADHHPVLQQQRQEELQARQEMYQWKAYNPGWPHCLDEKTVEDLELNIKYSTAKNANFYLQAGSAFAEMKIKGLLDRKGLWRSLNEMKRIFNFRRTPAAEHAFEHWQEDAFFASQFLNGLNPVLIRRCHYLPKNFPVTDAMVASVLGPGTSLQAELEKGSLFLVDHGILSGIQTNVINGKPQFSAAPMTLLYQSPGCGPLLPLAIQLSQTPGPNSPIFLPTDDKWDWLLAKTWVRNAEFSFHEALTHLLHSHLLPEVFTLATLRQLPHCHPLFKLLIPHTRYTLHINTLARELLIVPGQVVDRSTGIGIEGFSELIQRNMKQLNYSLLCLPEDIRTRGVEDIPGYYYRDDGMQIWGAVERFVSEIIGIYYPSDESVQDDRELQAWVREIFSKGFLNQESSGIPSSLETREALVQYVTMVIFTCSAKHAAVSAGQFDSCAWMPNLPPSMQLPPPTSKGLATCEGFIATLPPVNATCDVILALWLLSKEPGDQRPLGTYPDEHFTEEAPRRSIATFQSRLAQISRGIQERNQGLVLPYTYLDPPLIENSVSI
#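 Purified human 15hLO-2 (50 nM) preincubated 15 min with compound, then 45 uM arachidonic acid for 90 min at RT in 25 mM Hepes pH 7.5, 0.01% Triton X-100. Hydroperoxide detected by Fe-xylenol orange; 573/405 nm absorbance ratio.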
# PNC inhibitor: High Content Assay for Compounds that inhibit the Assembly of the Perinucleolar Compartment. PC3M PTB-GFP, PNC prevalence imaging, 16 h; hits give low values. activity change (PNC), negative = inhibition, % at 10 µM. 140,000 compounds, 3.1% hits;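 active = readout at or below -70, meaning at least 70% loss of cells showing the perinucleolar compartment, a nuclear body marking cancer cells; inconclusive = readout between -30 and a set limit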;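 also: plate controls were DMSO wells for no effect and camptothecin positive control wells for full effect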
#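 Read-out is percentage of cells bearing a perinucleolar compartment, from automated 20x imaging of fixed, Hoechst-stained PC3M PTB-GFP cells. Cells were seeded 4 h, then exposed 16 h to compound (23 nl of library stock) in duplicate plates.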
# Numbers without * were called inactive; u = inconclusive; x = not tested or not shown; [ ] = dose if it differs, or a comment. Unless noted, calls follow the shape of the dose curve; as a rule, active = well fitted curve in the direction sought with a large enough effect; inconclusive = small, poorly fitted or top-dose-only effect, or another doubt; inactive = no such curve, though single readings can be large; an effect the other way counts as inactive or inconclusive. Unless noted, % is scaled to controls: 0 for no effect and ±100 for the full control effect.
SMILES,ALOX12 inhib,ALOX15B inhib,PNC inhibitor
C[N+]1(C)CCC[C@H]1C(=O)[O-],-3%[25.6 µM],7%[25.6 µM],x
CCc1ccccc1-n1c(SCC(=O)NC)nnc1-c1cccnc1,1%,-1%,-122*
COc1ccc(C(=O)NCc2cn3c(C)csc3n2)cc1OC,5%,x,-100*
Nc1nc(N)nc(CCCc2nc(N)nc(N)n2)n1,5%[11.4 µM],-2%[11.4 µM],x
COc1ccc(C2=N[C@@H](C(C)C)CO2)cc1,-1%[0.00818 µM],17%[0.0915 µM],x
CC(C)NC(=O)N1CCCC2(CCN(C(=O)c3csnn3)CC2)C1,4%,12%,x
CCOC(=O)c1sc(NC(=O)COC(=O)Cn2cnc3ccccc32)c(C(=O)OCC)c1C,0%,x,-97*
CCCC(=O)Nc1nc(-c2ccc3c(c2)CCN3S(C)(=O)=O)cs1,0%,x,32
NC[C@@H]1O[C@@H](O[C@H]2[C@@H](O)[C@H](O[C@@H]3[C@H](O)[C@H](N)C[C@H](N)[C@H]3O[C@@H]3O[C@@H](CO)[C@H](O)[C@H](O)[C@@H]3N)O[C@H]2CO)[C@H](N)[C@H](O)[C@@H]1O,3%,2%,x
Cc1nnc2n1NC(c1ccc(Cl)cc1)C(C(=O)N(C)C1CCCCC1)S2 (centres undefined),-4%,1%,16
O=C(O)c1cc2c(cc1S(=O)(=O)O)[C@H]1[C@@H]([C@H]3[C@H]2[C@@]2(Cl)C(Cl)=C(Cl)[C@]3(Cl)C2(Cl)Cl)[C@]2(Cl)C(Cl)=C(Cl)[C@@]1(Cl)C2(Cl)Cl,u,3%[11.4 µM],x
CCCCc1cc2c(cn1)=C(OC(=O)C1CCCC1)C(C)(OC(=O)CC)C(=O)C=2 (centres undefined),0%[11.4 µM],x,x
O=C(/C=C/Nc1ccc(Br)cc1F)c1ccccc1,-4%,x,-18
CSc1ccc2c(c1)N(CCCN(C)C)c1ccccc1S2,5%[11.4 µM],0%[11.4 µM],x
COc1ccc(N=c2scc(-c3ccc(S(=O)(=O)N4CCOCC4)cc3)n2CCCO)cc1,0%,x,-100*
O=C(O)Cn1ccnc1[N+](=O)[O-],1%[11.4 µM],-5%[11.4 µM],x
CNc1ncnc2c1ncn2[C@H]1C[C@@H](OP(=O)(O)O)[C@H](COP(=O)(O)O)O1,-4%,2%,x
O=C(COC(=O)Cc1ccsc1)Nc1ccc(S(=O)(=O)N2CCOCC2)cc1,-2%,x,u
Cc1cnc(CNc2cc(-c3ccc4c(c3)OCO4)ncn2)cn1,x,-13%,x
O=C(c1ccc(N2CCCC2=O)cc1)N1CCOCC1,-2%,-3%,-85*
O=C(O)[C@H](CCc1ccccc1)N1C(=O)c2ccccc2C1=O,0%[11.4 µM],-11%[11.4 µM],x
O=C(O)c1n[nH]c2c1CCCC2,-3%,6%,20
Cc1ccc(CS(=O)(=O)Cc2ccc(C(=O)NCC3CCCO3)o2)cc1 (centres undefined),1%,-6%,63
Cc1ccc(/C=C2\CCC3=C2OC(N)=C(C#N)C3c2ccc(C)cc2)cc1 (centres undefined),-29%,4%,u
COc1ccc(-c2nc3c(c4c2C[C@H](c2ccccc2)OC4)CN(C(=O)c2cc(I)ccc2F)CC3)c(C)c1,-4%[11.4 µM],x,x
SMILES,ALOX12 inhib,ALOX15B inhib,PNC inhibitor
CCOc1ccc(CCNc2ccc3nnc(-c4ccccc4)n3n2)cc1OCC,1%,x,-119*
C/C=C/c1ccc(OCCN2C(=O)NC(C)(C)C2=O)c(OC)c1,-7%,0%,17
COCCCNCCCOc1ccc(C(C)(C)c2ccccc2)cc1,-2%,x,-107*
COCCNc1oc(-c2ccc(C)cc2)nc1C#N,-5%,-11%,u
CN1CCN(C(=S)NCCc2ccccc2)CC1,1%,-9%,-82*
OC1CCN(c2c3c(nc4cc(-c5ccc(Cl)cc5)nn24)CCC3)CC1,-10%,x,-25
O=C(NC12CC3CC(CC(C3)C1)C2)c1cccnc1,9%,-2%,u
NC(=O)CS(=O)C[C@H](N)C(=O)O (some centres undefined),0%[11.4 µM],20%[11.4 µM],x
CCCCCCCn1ccc(=N)cc1,3%,1%,10
CC1(C)S[C@@H]2[C@H](NC(=O)[C@@H](NC(=O)N3CCNC3=O)c3ccccc3)C(=O)N2[C@H]1C(=O)O,-2%[25.6 µM],0%[25.6 µM],x
COc1ccc(C2C(C(C)=O)=C(Nc3ccccc3)CC(C)(O)C2C(C)=O)cc1OC (centres undefined),2%,x,-119*
COc1ccc(CCNS(=O)(=O)c2ccc3c(c2)CCN3C(=O)C2CC2)cc1OC,2%,-8%,96
CCN(CC)S(=O)(=O)c1ccc(NC2CCCc3ccccc32)nc1 (centres undefined),-2%,x,-100*
CC(C)N(Cc1nc(-c2ccc(Cl)cc2)no1)C(=O)CN(C)S(=O)(=O)c1ccc(Cl)cc1,-12%,9%,u
O=C(CN1CCC(O)(c2ccc3c(c2)OCO3)CC1)OC1CCCCC1,0%,16%[2.29 µM],-84*
COC(=O)c1ccc(C(NC(=O)OCc2ccccc2)/C(C)=C/[C@@H](C)C(=O)NCc2cc(F)cc(F)c2)cc1 (some centres undefined),1%,-10%,x
FC(F)Sc1nnc(-c2cccs2)n1-c1ccccc1,3%,-2%,-80*
O=C(c1ccco1)N1CCN(C(=O)C2CCCO2)CC1 (centres undefined),-4%,x,-100*
Nc1ccc(-c2nc3ccccc3[nH]2)cc1,0%,4%,4
N#Cc1cccc(NC(=O)N2CCCC3(CCN(S(=O)(=O)c4ccccc4)CC3)C2)c1,-3%,-1%,x
N#C/C(=C\c1c[nH]c2ccccc12)C(=O)c1ccc(O)c(O)c1,4µM*,-29%,x
CCOC(=O)C1CCN(C(=O)COc2ccc(Br)cc2)CC1,-4%,-4%,-97*
Cc1cccc(C)c1NC(=O)Cn1c(=O)n(CCCC(=O)NCc2ccco2)c(=O)c2sccc21,-6%,6%,-91*
Cc1ccc(C)c(NC(=S)NCc2ccc3[nH]c4c(c3c2)CCCC4)c1,u,x,-16
CCCCOc1ccc(NC(=O)CSc2nnnn2C)cc1,-3%,4%,7
SMILES,ALOX12 inhib,ALOX15B inhib,PNC inhibitor
O=C1c2cccc3c(N4CCCCC4)ccc(c23)C(=O)N1c1ccccn1,4%,3%,97
CCCN(c1ccc(OCC)cc1)S(=O)(=O)c1ccc2c(c1)CCN2C(=O)CCC(=O)O,1%,-2%,56
COC(=O)c1ccc(C(NC(=O)OCc2ccccc2)/C(=C/[C@@H](C)C(=O)NCc2ccc(OC)c(OC)c2)c2cccnc2)cc1 (some centres undefined),2%,6%,x
O=C(Nc1ccccc1)c1cnc2ccccc2n1,1%,x,-114*
COc1ccc(NC(=O)C2CCN(Cc3cnn(-c4ccccc4)c3-n3cccc3)CC2)cc1OC,-10%,43%,-8
COc1ccc(N2CSC3=C(C#N)C(c4ccc(OC)c(OC)c4)CC(=O)N3C2)c(OC)c1 (centres undefined),-6%,u,0
COc1ccc(-n2c(Cc3cccn3C)nnc2SCC(=O)Nc2ccc(F)cc2F)cc1,-3%,x,6
O=C(NNC(=O)c1cccnc1)NC12CC3CC(CC(C3)C1)C2,-1%,x,-81*

# Screens (PubChem)
